This passage reports inhibition results from ChEMBL document CHEMBL1961873, “Compounds: GSK PKIS; Assays: Nanosyn kinase panel” (2012).

Values joined by “and” are separate entries in the source; they are usually repeats but may differ in a detail not shown here. Identical values can stand only once.

In experiment [1] the target is T1, Tyrosine-protein kinase receptor TYRO3 (Homo sapiens) (UniProt Q06418).
T1 sequence (whole entry): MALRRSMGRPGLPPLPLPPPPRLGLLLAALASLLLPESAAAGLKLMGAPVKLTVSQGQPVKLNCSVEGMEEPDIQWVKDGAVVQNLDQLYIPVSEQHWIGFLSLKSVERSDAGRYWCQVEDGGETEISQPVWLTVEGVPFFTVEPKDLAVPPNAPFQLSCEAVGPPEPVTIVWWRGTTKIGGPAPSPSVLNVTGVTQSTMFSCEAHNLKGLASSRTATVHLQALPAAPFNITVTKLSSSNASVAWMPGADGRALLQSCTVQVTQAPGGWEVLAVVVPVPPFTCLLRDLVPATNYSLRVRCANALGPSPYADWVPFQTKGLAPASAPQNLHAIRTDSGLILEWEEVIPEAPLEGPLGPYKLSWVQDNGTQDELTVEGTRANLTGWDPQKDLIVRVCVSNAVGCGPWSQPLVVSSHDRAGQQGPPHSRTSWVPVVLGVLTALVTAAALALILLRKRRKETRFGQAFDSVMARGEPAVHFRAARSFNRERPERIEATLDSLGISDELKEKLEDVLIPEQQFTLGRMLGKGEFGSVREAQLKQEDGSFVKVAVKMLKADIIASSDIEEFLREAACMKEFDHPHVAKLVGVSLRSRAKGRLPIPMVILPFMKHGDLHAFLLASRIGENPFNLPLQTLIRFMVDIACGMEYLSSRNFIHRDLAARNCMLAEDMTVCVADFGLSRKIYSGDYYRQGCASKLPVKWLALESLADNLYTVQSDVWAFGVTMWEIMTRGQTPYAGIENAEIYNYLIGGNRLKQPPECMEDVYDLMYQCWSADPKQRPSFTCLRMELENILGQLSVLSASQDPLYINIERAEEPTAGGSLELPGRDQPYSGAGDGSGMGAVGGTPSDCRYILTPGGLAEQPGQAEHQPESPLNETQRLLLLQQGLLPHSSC
The note with it: at 1 µM.

For experiment [2], the target named is Tyrosine-protein kinase Yes (Homo sapiens) (UniProt P07947). The settings on record: at 0.1 µM.
Sequence of Tyrosine-protein kinase Yes (Homo sapiens) (P07947 2-543 limits assumed): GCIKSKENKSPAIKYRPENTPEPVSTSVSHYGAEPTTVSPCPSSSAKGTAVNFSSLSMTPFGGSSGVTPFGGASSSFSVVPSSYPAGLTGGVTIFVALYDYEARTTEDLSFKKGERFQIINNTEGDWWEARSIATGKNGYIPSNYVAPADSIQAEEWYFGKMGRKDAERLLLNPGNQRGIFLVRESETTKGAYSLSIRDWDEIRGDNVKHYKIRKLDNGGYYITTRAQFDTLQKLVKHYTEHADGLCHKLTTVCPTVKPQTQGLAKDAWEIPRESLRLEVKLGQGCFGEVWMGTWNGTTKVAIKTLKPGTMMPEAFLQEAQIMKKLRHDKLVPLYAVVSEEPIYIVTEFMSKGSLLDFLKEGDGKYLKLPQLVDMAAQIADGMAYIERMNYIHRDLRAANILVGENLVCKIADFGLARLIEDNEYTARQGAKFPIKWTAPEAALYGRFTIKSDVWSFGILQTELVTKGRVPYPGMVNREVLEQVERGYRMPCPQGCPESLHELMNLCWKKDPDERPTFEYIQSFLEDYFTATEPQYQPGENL
Experiment [3] shares this target. The settings on record: at 1 µM.
In experiment [4] the target is T2, Tyrosine-protein kinase ZAP-70 (Homo sapiens) (UniProt P43403).
T2 sequence (whole entry): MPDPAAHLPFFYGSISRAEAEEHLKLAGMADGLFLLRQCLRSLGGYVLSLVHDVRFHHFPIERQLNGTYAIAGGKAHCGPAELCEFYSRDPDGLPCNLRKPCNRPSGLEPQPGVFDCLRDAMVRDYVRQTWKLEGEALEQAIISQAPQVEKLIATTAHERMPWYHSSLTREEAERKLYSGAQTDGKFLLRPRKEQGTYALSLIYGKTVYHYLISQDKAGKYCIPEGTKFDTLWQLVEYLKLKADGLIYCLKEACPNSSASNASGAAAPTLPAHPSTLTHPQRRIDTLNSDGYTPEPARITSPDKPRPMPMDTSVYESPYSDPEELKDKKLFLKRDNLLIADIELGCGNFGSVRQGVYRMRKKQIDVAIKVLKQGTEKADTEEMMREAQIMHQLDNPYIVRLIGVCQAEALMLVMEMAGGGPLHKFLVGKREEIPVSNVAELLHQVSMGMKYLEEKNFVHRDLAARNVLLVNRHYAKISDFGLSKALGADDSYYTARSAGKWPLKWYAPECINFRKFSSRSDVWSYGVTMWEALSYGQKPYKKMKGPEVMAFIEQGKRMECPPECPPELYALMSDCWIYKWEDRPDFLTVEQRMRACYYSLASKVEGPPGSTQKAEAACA
The note with it: at 0.1 µM.

Experiment [5] has as its target T2, Tyrosine-protein kinase ZAP-70 (Homo sapiens). The note with it: at 1 µM.
The target of experiment [6] is Serine/threonine-protein kinase B-raf (Homo sapiens) (UniProt P15056). The note with it: at 0.1 µM.
Sequence of Serine/threonine-protein kinase B-raf (Homo sapiens) (P15056 whole entry): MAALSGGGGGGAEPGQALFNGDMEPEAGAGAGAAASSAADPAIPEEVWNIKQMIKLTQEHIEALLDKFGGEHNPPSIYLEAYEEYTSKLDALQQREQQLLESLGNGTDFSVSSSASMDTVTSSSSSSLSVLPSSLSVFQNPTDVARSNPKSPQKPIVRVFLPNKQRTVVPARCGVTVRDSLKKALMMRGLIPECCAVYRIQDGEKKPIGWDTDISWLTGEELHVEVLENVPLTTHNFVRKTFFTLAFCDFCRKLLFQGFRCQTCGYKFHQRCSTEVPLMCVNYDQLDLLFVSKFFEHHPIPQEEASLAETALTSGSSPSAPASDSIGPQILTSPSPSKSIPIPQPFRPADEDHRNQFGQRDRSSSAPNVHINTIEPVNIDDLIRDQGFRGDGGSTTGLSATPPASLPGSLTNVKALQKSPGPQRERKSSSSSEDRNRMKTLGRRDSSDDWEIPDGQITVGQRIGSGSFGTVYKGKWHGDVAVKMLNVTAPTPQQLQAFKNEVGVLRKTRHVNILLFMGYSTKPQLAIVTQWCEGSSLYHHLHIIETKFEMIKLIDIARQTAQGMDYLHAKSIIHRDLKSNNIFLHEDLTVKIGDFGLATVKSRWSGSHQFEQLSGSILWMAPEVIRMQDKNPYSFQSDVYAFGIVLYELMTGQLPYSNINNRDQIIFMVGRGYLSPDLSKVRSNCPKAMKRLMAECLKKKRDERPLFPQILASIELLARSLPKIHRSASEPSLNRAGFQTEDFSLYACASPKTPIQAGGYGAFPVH
The target is the same in experiment [7]. The settings on record: at 1 µM.
For experiment [8], the system named is Serine/threonine-protein kinase B-raf (Homo sapiens), P15056 [V600E]. The note with it: at 0.1 µM.
Sequence of Serine/threonine-protein kinase B-raf (Homo sapiens), P15056 [V600E] (P15056 whole entry V600E): as the sequence (P15056 whole entry) above, with V600E counted along it
The test system is the same in experiment [9]. The note with it: at 1 µM.
For experiment [10], the target named is RAF proto-oncogene serine/threonine-protein kinase (Homo sapiens) (UniProt P04049). The settings on record: at 0.1 µM.
Sequence of RAF proto-oncogene serine/threonine-protein kinase (Homo sapiens) (P04049 whole entry): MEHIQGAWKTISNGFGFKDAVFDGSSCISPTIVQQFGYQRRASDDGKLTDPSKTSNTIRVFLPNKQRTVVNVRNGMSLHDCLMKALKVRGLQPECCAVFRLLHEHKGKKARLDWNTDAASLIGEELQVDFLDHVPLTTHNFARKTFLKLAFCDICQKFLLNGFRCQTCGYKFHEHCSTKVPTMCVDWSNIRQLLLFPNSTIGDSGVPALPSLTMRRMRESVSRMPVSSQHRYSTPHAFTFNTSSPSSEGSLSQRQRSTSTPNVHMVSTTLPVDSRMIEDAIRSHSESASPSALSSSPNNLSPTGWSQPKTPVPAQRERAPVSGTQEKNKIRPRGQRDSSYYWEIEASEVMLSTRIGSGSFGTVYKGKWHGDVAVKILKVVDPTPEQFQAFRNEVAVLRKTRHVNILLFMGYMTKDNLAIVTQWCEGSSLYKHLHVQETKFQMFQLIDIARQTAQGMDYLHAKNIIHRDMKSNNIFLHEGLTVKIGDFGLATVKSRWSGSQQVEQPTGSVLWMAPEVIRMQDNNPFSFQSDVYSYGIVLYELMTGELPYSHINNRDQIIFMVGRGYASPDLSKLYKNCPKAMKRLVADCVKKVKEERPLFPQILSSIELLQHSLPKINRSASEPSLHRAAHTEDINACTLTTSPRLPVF
Experiment [11] has the same target. The settings on record: at 1 µM.
The target of experiment [12] is T3, Interleukin-1 receptor-associated kinase 4 (Homo sapiens) (UniProt Q9NWZ3).
T3 sequence (whole entry): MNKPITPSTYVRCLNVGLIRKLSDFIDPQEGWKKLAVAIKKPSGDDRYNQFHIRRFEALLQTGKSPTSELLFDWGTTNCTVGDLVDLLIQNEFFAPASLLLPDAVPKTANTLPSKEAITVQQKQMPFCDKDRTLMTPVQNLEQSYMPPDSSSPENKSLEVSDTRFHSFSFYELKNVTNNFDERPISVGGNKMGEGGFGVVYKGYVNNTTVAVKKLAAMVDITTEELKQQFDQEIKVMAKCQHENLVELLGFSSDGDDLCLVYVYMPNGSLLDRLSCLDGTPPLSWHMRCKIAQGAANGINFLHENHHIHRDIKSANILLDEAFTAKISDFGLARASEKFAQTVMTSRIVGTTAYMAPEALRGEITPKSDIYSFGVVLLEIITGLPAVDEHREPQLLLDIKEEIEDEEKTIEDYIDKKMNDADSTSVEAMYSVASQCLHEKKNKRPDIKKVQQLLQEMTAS
The note with it: at 0.1 µM.

Experiment [13] addresses T3, Interleukin-1 receptor-associated kinase 4 (Homo sapiens). The note with it: at 1 µM.
Experiment [14] deals with Leucine-rich repeat serine/threonine-protein kinase 2 (Homo sapiens) (UniProt Q5S007). The settings on record: at 0.1 µM.
Sequence of Leucine-rich repeat serine/threonine-protein kinase 2 (Homo sapiens) (Q5S007 whole entry): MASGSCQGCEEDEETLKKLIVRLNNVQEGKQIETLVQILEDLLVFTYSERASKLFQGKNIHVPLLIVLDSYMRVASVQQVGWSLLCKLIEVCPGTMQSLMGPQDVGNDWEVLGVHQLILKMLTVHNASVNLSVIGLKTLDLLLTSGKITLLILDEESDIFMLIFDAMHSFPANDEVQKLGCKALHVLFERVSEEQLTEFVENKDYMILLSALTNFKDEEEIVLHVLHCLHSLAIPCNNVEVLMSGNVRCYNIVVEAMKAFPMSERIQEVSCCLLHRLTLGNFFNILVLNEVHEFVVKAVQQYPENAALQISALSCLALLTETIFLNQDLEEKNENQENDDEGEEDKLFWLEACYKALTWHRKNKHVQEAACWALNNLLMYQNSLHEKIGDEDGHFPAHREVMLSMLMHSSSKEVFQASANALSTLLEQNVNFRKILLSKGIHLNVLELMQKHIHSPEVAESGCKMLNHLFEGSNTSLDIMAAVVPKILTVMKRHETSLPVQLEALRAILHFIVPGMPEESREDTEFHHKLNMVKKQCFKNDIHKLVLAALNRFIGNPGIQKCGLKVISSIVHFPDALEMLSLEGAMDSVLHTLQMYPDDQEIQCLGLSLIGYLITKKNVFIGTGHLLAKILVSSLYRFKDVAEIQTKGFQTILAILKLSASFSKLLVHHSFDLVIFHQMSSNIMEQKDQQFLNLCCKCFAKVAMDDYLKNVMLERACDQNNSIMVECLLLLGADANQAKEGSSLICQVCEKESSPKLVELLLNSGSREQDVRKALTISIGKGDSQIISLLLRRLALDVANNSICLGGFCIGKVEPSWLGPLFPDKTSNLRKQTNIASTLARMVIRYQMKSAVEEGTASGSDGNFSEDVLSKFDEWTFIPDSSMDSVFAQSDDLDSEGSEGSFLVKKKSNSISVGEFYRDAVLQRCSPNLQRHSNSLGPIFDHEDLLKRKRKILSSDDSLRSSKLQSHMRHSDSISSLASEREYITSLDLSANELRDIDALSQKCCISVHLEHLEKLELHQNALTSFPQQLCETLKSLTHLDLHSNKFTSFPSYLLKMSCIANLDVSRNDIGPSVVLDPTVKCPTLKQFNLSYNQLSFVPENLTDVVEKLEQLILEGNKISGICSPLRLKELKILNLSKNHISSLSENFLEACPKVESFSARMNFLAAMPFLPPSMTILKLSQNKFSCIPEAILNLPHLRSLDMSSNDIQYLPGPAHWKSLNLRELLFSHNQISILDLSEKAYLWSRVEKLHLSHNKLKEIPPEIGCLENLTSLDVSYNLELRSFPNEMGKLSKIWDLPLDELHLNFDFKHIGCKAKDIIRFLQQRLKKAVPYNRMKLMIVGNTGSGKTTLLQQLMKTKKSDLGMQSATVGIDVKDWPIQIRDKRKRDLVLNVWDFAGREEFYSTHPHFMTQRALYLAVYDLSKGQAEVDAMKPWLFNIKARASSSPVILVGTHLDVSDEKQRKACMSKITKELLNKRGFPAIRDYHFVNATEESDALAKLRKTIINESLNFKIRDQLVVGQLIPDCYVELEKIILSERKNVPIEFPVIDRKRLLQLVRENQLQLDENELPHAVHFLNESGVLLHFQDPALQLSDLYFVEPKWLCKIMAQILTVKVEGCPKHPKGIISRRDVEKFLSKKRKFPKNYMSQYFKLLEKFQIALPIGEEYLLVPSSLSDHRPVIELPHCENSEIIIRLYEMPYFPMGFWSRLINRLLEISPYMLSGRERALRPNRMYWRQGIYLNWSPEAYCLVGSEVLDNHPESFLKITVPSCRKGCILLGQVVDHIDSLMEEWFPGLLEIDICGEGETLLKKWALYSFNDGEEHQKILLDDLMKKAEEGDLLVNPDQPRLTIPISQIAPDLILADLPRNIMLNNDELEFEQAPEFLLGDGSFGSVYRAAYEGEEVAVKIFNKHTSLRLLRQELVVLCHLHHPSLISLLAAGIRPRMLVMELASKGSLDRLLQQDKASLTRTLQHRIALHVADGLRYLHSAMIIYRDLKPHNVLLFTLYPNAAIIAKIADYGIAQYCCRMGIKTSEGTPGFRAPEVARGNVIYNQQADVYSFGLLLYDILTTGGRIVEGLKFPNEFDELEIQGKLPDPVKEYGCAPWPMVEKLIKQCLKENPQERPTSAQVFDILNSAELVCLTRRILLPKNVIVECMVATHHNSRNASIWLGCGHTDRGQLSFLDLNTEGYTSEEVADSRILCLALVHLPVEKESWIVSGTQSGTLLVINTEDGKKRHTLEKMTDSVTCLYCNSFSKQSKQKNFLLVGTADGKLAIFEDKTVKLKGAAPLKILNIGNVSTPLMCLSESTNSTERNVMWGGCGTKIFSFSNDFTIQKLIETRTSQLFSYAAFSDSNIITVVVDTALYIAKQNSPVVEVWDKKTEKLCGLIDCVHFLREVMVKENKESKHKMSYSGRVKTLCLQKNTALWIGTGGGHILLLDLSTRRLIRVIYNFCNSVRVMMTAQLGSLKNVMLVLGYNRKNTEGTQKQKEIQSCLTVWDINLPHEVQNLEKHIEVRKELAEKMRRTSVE
The target is the same in experiment [15]. The settings on record: at 1 µM.
The test system of experiment [16] is Leucine-rich repeat serine/threonine-protein kinase 2 (Homo sapiens), Q5S007 [G2019S]. The settings on record: at 0.1 µM.
Sequence of Leucine-rich repeat serine/threonine-protein kinase 2 (Homo sapiens), Q5S007 [G2019S] (Q5S007 whole entry G2019S): as the sequence (Q5S007 whole entry) above, with G2019S counted along it
Experiment [17] shares this test system. The note with it: at 1 µM.

Turning to `CN(c1ccc(NC(=O)NCCN2CCOCC2)cc1)c1ccnc(Nc2ccc(CS(C)(=O)=O)cc2)n1`, the inhibition in experiment [1] worked out at 6.95%; in experiment [2] it was 1.4%; in [3] it was 8.5%; in [4], 0.58%; in [5], 2.72%; in experiment [6], 4.55%. The inhibition is 7.4% in experiment [7]; 3.94% in [8]; 7.38% in experiment [9]; 6.1% in experiment [10]; 7.58% in experiment [11]; -5.94% in experiment [12]. For the same compound, the inhibition in [13] amounted to 1.07%; in [14] it was 2.79%; in [15], 9.85%; in experiment [16], 2.66%; in experiment [17], 14.7%.
As for `NS(=O)(=O)c1ccc(N/N=C2\C(=O)Nc3cccc(CCc4ccncc4)c32)cc1`, the inhibition was 2.17% in experiment [1]; 4.12% in experiment [2]; 11.4% in experiment [3]; -0.82% in [4]; 13.7% in experiment [5]; 1.54% in experiment [6]. Besides, the inhibition is 1.46% in experiment [7]; 3.22% in [8]; 2.2% in experiment [9]; -0.07% in experiment [10]; -2.61% in experiment [11]; -0.38% in experiment [12]. Also, the inhibition in [13] was 0.01%; in [14], 6.21%; in [15], 9.58%; in experiment [16], 8.14%; in experiment [17], 12.9%.
Take `COc1cc(Nc2ncc(-c3ccccc3)o2)cc(OC)c1`: the inhibition was 8.91% in [1]; 5.8% in experiment [2]; 39.5% in experiment [3]; 2.8% in experiment [4]; 1.02% in [5]; 7.08% in experiment [6]. Also, the inhibition was 6.68% in experiment [7]; 5.31% in experiment [8]; 3.47% in [9]; 0.47% in experiment [10]; -1.38% in experiment [11]; 2.03% in experiment [12]. Besides, the inhibition in experiment [13] came to 2.83%; in experiment [14], 0.94%; in [15] it was 6.82%; in experiment [16], 2.33%; in experiment [17], 12.5%.
`Cc1nnc(-c2cccc(-c3ccc(C(=O)NCC4CC4)cc3)c2)o1`: the inhibition in [1] turned out to be 4.17%; in experiment [2] it was 5.35%; in [3], 7.53%; in [4] it was 4.93%; in experiment [5], 7.42%; in experiment [6], 8.68%. Besides, the inhibition in [7] was 6.82%; in [8], 7.4%; in experiment [9] it was 5.64%; in experiment [10], -0.41%; in [11], 1.67%; in experiment [12] it was -1.48%. Also, the inhibition was found to be 2.66% in experiment [13]; 3.32% in experiment [14]; 5.55% in [15]; 4.33% in experiment [16]; 7.83% in experiment [17].
As for `COc1cc(N2CCN(C(C)C)CC2)ccc1Nc1nc(Nc2cccc(F)c2C(=O)O)c2cc[nH]c2n1`, the inhibition in experiment [1] came out at 3.99%; in [2], 1.69%; in [3], 8.64%; in experiment [4], 2.69%; in experiment [5], 7.8%; in [6] it was 6.1%. Besides, the inhibition in experiment [7] amounted to 7.89%; in [8] it was 6.27%; in [9], 7.5%; in experiment [10], 1.76%; in experiment [11], 0.19%; in experiment [12], 2.04%. Besides, the inhibition in experiment [13] was determined as 2.25%; in experiment [14], 6.61%; in experiment [15] it was 16.3%; in [16] it was 19%; in [17], 59.3%.
Regarding `CN1CCC(C(=O)Nc2n[nH]c3nc(-c4ccc(O)cc4)c(Br)cc23)CC1`, the inhibition in [1] was 7.08% and 4.86%; in experiment [2] it was 4% and 0.88%; in experiment [3] it was 10.6% and 3.33%; in [4], -0.14% and 0.65%; in experiment [5] it was 2.21% and 2.11%; in [6] it was 9.05% and 4.77%. Further, the inhibition in experiment [7] was 16% and 14.5%; in experiment [8], 9.4% and 4.5%; in experiment [9], 13.8% and 8.76%; in experiment [10] it was 13% and -0.38%; in experiment [11] it was 2.83% and -8.49%; in experiment [12], 3.04% and 2.37%. The inhibition was 2.24% and 1.33% in experiment [13]; -2.84% and -1.67% in experiment [14]; 2.03% and 7.36% in [15]; -0.31% and 1.49% in experiment [16]; 4.77% and 5.48% in [17].
With `CCS(=O)(=O)c1ccc(OC)c(Nc2ncc(-c3cccc(F)c3)o2)c1`, the inhibition in [1] is 26.2%; in experiment [2], 75.9%; in experiment [3], 96.3%; in experiment [4] it was 1.94%; in experiment [5] it was 5.25%; in experiment [6], 7.42%. For the same compound, the inhibition in [7] is 10%; in experiment [8], 4.95%; in [9], 4.95%; in experiment [10], 1.22%; in experiment [11], -3.37%; in [12], 2.36%. In addition, the inhibition in experiment [13] is 5.42%; in experiment [14], 2.2%; in experiment [15], 14.5%; in [16], 6.1%; in experiment [17] it was 27.9%.
On to `COc1cc(N2CCN(C(C)C)CC2)ccc1Nc1nc(Nc2cccc3ncccc23)c2cc[nH]c2n1`, for which the inhibition was -0.92% in [1]; -0.19% in experiment [2]; 1.79% in experiment [3]; -0.91% in experiment [4]; -0.16% in experiment [5]; -0.4% in experiment [6]. The inhibition in experiment [7] was found to be 0.61%; in experiment [8], 0.32%; in experiment [9] it was 1.11%; in [10] it was 0.02%; in [11], 10.1%; in experiment [12], 5.39%. The inhibition is -0.29% in [13]; 13% in experiment [14]; 23.2% in experiment [15]; 24.5% in [16]; 63% in experiment [17].

The term inhibition denotes the relative decrease from the control value, in per cent.
